Assay outcomes (PubChem BioAssay)
MITF inh = inhibitors of human MITF; inhibition, % at 2.6 µM; 650,000 compounds, 0.91% hits; O75030; AlphaScreen MITF homodimerization, bead proximity signal; AID 1259374; in the data active means inhibition above about 50%;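 further: 0% = vehicle wells with protein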
FBW7 act = activators of human E3 ligase FBW7 | AlphaScreen FBW7–phospho-cyclin E peptide binding, activator screen | normalized activity (activation), % at 26.1 µM | 650,000 compounds, 0.13% hits | AID 1259310; in the data active means normalized activity above about 1.9%;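 further: purified mutant Fbw7 with reduced substrate affinity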
TEAD-YAP inh = TEAD-YAP interaction inhibition. HEK-TIYL cells, TEAD-Gal4/YAP UAS-luciferase luminescence. inhibition, % at 9.12 µM. 640,000 compounds, 1.4% hits. AID 1259422; in the data active means inhibition above about 32%;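 further: 0% = median of test compound wells and 100% = reference inhibitor wells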
GPR151 activ = activates the human receptor GPR151. Q8TDV0. PathHunter beta-arrestin GPR151 cells, luminescence. activation, % at 11.2 µM. 650,000 compounds, 1% hits. AID 1508602; in the data active means activation above about 4.9%;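 further: 0% = median of compound wells and 100% = cells with positive control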
Target sequence (Q8TDV0 whole entry, looked up): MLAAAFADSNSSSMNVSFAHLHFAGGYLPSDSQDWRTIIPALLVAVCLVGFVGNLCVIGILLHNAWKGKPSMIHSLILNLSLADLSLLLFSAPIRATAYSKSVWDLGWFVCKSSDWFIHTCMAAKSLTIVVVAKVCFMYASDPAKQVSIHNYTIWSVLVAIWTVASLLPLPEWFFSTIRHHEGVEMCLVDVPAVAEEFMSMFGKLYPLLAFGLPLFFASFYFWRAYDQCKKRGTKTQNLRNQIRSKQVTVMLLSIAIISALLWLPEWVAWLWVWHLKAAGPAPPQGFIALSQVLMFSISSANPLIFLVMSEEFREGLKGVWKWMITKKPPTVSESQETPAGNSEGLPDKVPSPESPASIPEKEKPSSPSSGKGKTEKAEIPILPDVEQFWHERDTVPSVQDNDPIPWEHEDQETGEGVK
GPR151 conf act = confirmation of human GPR151 activators | shares compounds with GPR151 activ | GPR151 PathHunter beta-arrestin cells, luminescence, 90 min; % of EA-reagent control over plate median | activation, % at 11.2 µM | 6,700 tested, under 10 active | AID 1508609;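 active means mean percent activation across replicates above the confirmation screen cutoff of 4.91%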
GPR119 ag = activates human GPR119 in a GPR151 counter-screen; GPR119 PathHunter beta-arrestin cells, luminescence, 90 min; 0 = compound-well median, 100 = enzyme-acceptor control; 6,700 compounds, 0.3% hits; activation, % at 11.2 µM; AID 1508611; shares compounds with GPR151 activ;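 active means mean percent activation in the counterscreen above 29.09%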;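 further: counterscreen on off-target GPR119 to flag nonselective hits from the GPR151 activator screen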
Starred values were filed as active, the others as inactive; . = not tested or not shown; ! = not confirmed by another sample. This is a sample that favours compounds with a hit; in the whole collection about 3.4% have one here.

SMILES	MITF inh	FBW7 act	TEAD-YAP inh	GPR151 activ	GPR151 conf act	GPR119 ag
COc1ccc(C)cc1Nc1cnn(C23CC4CC(CC(C4)C2)C3)c(=O)c1Cl	4	0	10	2	.	.
COC(=O)c1sc(NC(=O)c2ccccc2Cl)c(C#N)c1C	-9	0	1	0	.	.
CC1CC2(C)CC(C)C1(CO)CO2 (stereo unspecified)	13	0	5	3	.	.
COc1cc(CN(C(=S)NCC(=O)NCc2cccs2)C2CCCC2)cc(OC)c1OC	8	0	12	0	.	.
COc1ccc(NC(=O)CN(C)S(=O)(=O)c2ccc(Cl)cc2)cc1Cl	0	0	6	10*	0	-6
O=C(Cc1ccccc1)N1CCC(=O)N(CC2CC2)CC1	10	0	0	9.9*	0	1
O=C(CC1(c2ccccc2)CC(=O)N(Cc2cccnc2)C1=O)N1CC[C@@H]2CCCC[C@H]2C1 (stereo partly specified)	3	0	-4	9.5*	-1	-2
CC(=O)Nc1cc2ccccc2oc1=O	26	0	-2	-1	.	.
CCOc1ccc(NCC(=O)N/N=C/c2cc(OC)ccc2O)cc1	2	0	13	2	.	.
CC(=O)c1ccc(OC(=O)c2cccc(Br)c2)cc1	23	0	-19	17*	2	4
O=C(COc1ccc([N+](=O)[O-])cc1)Nc1cccc2cccnc12	-1	0	5	5.9*	0	8
CCCC1(C2CCN(Cc3ccc(O)cc3)CC2)NC(=O)N(CC2CCCO2)C1=O (stereo unspecified)	4	0	3	6.0*	0	2
c1ccc2[nH]c(CNc3nc(Nc4ccc(N5CCOCC5)cc4)nc4c3ncn4C3CCCCC3)nc2c1	13	0	-2	-1	.	.
CCCn1c(=S)[nH]c2cc(C(=O)OC)ccc2c1=O	-15	0	-14	-2	.	.
CC(=O)N(C)c1nc(-c2ccccc2)ccc1C(=O)NCC1COc2ccccc2O1 (stereo unspecified)	20	0	-1	11*	0	-2
NNC(=O)Cn1c(=O)n(CC(=O)NN)c2ccccc21	8	0	14	-1	.	.
COc1ccccc1N1CCN(C2CCCN(Cc3cccn3-c3cccnc3)C2)CC1 (stereo unspecified)	4	0	4	7.5*	0	4
CCCCCOC(=O)C1=C(C)N(C)C(=O)NC1c1ccccc1Cl (stereo unspecified)	-3	0	2	5.0*	1	12
O=C(NCCc1ccccc1)c1ccc(OC2CCN(C(=O)C3CCOC3)CC2)cc1 (stereo unspecified)	-1	0	2	2	.	.
O=C(NCc1ccc(F)cc1)C(=O)Nc1cccc(Cl)c1	-3	0	-6	5.1*	3	0
O=S(=O)(Nc1nc2n(n1)C(c1ccccc1)C=C(c1ccccc1)N2)c1ccccc1 (stereo unspecified)	11	0	8	-1	.	.
COc1ccc(-c2ncc(C(=O)NCCOc3ccccc3)s2)cc1	18	0	-16	-2	.	.
COc1cc(Nc2nc(N3CCCC3CO)nc3c2ncn3-c2ccsc2)cc(OC)c1OC (stereo unspecified)	20	0	18	-1	.	.
CC(C)Cc1ccc(C#N)c(SC2CC(=O)N(c3ccccc3)C2=O)n1 (stereo unspecified)	-7	0	-33	7.5*	0	-2
COC(=O)c1ccc2c(=O)n(CCc3ccc(OC)c(OC)c3)c(SCC(=O)Nc3cc(C)on3)nc2c1	-3	0	-2	5.8*	0	-8
SMILES	MITF inh	FBW7 act	TEAD-YAP inh	GPR151 activ	GPR151 conf act	GPR119 ag
CSC1=NC(c2cccc([N+](=O)[O-])c2)C(C(=O)OC(C)C)=C(C)N1 (stereo unspecified)	4	0	1	5.1*	0	7
C/C(CC(=O)Nc1ccccn1)=N\NC(=O)Cc1ccc(Cl)cc1	3	0	0	0	.	.
Cc1ccn2c(C(=O)Nc3ccc(Cl)cc3)c(C)nc2c1	15	0	-7	5.5*	1	3
COc1ccc(NC(=O)CCCN2C(=O)CCC2=O)c(OC)c1	16	0	3	10*	-1	1
CN(Cc1ccc(OCC(O)CN2CCc3ccccc3C2)cc1)Cc1nccs1 (stereo unspecified)	-18	0	-3	5.6*	-1	-15
Cc1cc(-c2ccccc2)nc(N2CCC(C(=O)NCc3cccs3)CC2)n1	-16	0	-7	10*	0	13
Cc1ccc(NC(=O)c2cc(S(=O)(=O)N3CCCCCC3)ccc2F)cc1Cl	-7	0	-12	6.2*	1	-10
O=C(Nc1ccccc1C(=O)NC1CCCCC1)c1cccc(S(=O)(=O)NC2CCCCC2)c1	15	0	3	0	.	.
N#Cc1c(NC(=O)c2cccnc2Cl)oc(-c2ccco2)c1-c1ccco1	22	0	0	0	.	.
CC(=O)Nc1ccc(NC(=O)COc2ccc(Cl)cc2Br)cc1	7	0	-22	5.1*	0	15
COc1cc(Br)cc2cc(C(=O)NCc3ccc4c(c3)OCO4)c(=O)oc12	-1	0	-12	-1	.	.
O=c1c2c3c(sc2nc2ccc(NCc4ccco4)nn12)CCCC3	-4	0	-22	0	.	.
O=C(CSc1nnc(-c2ccco2)c(-c2ccco2)n1)Nc1cccc(C(=O)O)c1	26	0	1	1	.	.
COc1ccc(C(C)=O)cc1CSc1nc2ccccc2c(=O)n1CCc1ccc(OC)c(OC)c1	-9	0	-5	6.9*	0	6
O=C(N/N=C/c1ccccc1F)c1cccnc1	13	0	-3	7.1*	-1	-6
Cc1c(C(=O)Nc2ccc(Oc3ccccc3)cc2)sc2ncn(CC(=O)N3CCCCC3C)c(=O)c12 (stereo unspecified)	8	0	-3	-1	.	.
CN1CCN(CC(=O)N2c3ccccc3Sc3ccc(C(F)(F)F)cc32)CC1	-6	0	2	2	.	.
O=C(NCCCN1CCOCC1)c1cc(-c2cccs2)nc2ccccc12	-5	0	14	0	.	.
O=C1CCCN1CCn1cnc2c(NCCN3CCOCC3)nc(Nc3nccc4ccccc34)nc21	6	0	-3	5.3*	0	-7
Cc1ccccc1C(=O)NC(C)c1nnc2n1CCN(Cc1ccc(F)cc1)CC2 (stereo unspecified)	3	0	-1	6.5*	0	11
CCCCOc1ccc(/C=c2\sc3nc(-c4ccncc4)nn3c2=O)cc1	0	0	9	5.1*	0	-2
CCOc1cccc(NC(=O)/C(C#N)=C\c2ccc(OCC(=O)O)c(Br)c2)c1	-9	0	4	6.1*	-1	-9
O=C1NC(=S)/C(=C\c2ccccc2F)S1	9	0	-1	7.2*	0	23
N#Cc1c(NC(=O)c2nn3c(C(F)(F)F)cc(-c4cccs4)nc3c2Cl)sc2c1CCCC2	-3	0	-1	9.2*	1	20
Cc1ccc(S(=O)(=O)Nc2ccc(F)cc2)cc1C(=O)Nc1ncn[nH]1	8	0	8	0	.	.
